According to PubChem BioAssay AID624464 (National Center for Advancing Translational Sciences (NCATS), 2012):
Out of some 360,000 compounds screened, about 810 (0.23%) were called active. Rule as the data show it: active = potentiation above about 50%; inconclusive = mostly about 30% to 49%; inactive = weaker than that. The entries come from a sample that favours actives as a whole.

target: D(2) dopamine receptor (Homo sapiens) (UniProt P14416); assay: Beta-Arrestin HTS for Positive Allosteric Modulators of the Human D2 Dopamine Receptor: Potentiators; details: DiscoveRx D2 beta-arrestin cells, luminescence, 90 min; active compounds read high; 100% = 57 uM dopamine signal
Text: There is great interest in identifying small molecule ligands for G-protein coupled receptors (GPCRs) as nearly 50% of all FDA-approved drugs target these important receptor proteins. […] Amongst the dopamine receptors (DARs), the D2 is arguably one of the most validated drug targets in neurology and psychiatry. For instance, all receptor-based antiparkinsonian drugs primarily work via stimulating the D2 DAR, whereas all FDA-approved antipsychotic agents are antagonists of this receptor. The D2 DAR is also therapeutically targeted in other disorders such as restless legs syndrome, tardive dyskinesia, Tourette's syndrome, and hyperprolactinemia.
To this end, a miniaturized qHTS screen was developed to be screened against the Molecular Libraries Small Molecule Repository (MLSMR). This assay seeks to identify potentiators against the D2 DAR.
NIH Molecular Libraries Probe Production Network [MLPCN]
NIH Chemical Genomics Center [NCGC]
PI Name: David Sibley, National Institutes of Neurological Disorders and Stroke
DiscoveRx D2 cells were thawed from frozen stock and seeded at 2,100 cells/ 3 uL/well media (DiscoveRx Plating Reagent 2) with MultiDrop Combi dispenser (Thermo Scientific, Logan, UT) onto white tissue culture treated 1536-well Aurora plates (Brooks Automation, Chelmsford, MA) and allowed to attach overnight at 37 deg C, 5% CO2. Next, 23 nL/well of compound solutions in DMSO were added with a pintool transfer (Kalypsis, San Diego, CA). As the positive control, 1 uL/well dopamine (EC100, 57 uM final concentration) diluted in buffer (HBSS + 10 mM HEPES + SMB + 0.1 %Tween-20) was dispensed to 1 column of each plate. EC20 (Dopamine at 50 nM final concentration) was dispensed to the rest of the plate except columns 1 &2 which were used as negative control (EC=0, buffer only), 1 uL/well as well. The cells were stimulated by compounds and dopamine for 90 minutes at 37 deg C, 5% CO2, after which 1.5 uL/well of DiscoveRx detection reagent was added with BioRAPTR FRD dispenser. The detection reagent was prepared by mixing of Galacton Star Substrate, Emerald II solution and PathHunter buffer (supplied by the assay kit) together at 1:5:19 proportion accordingly just prior to dispensing. The plates were incubated at ambient temperature for 1 hour and then the luminescent signal was read on ViewLux plate reader (PerkinElmer, Waltham, MA).

Chain of D(2) dopamine receptor (Homo sapiens) (P14416 whole entry, looked up): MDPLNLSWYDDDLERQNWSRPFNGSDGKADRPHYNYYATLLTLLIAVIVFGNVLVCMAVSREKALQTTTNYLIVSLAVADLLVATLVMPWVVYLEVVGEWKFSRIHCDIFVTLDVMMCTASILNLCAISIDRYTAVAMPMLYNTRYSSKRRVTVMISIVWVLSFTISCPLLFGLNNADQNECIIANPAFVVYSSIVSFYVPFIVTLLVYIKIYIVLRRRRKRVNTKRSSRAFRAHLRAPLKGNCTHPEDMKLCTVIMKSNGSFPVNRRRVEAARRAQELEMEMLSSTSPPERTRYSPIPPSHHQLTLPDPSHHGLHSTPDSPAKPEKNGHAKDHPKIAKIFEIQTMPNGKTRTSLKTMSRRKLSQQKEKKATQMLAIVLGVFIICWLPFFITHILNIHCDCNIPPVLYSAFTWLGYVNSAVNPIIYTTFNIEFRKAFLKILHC

potentiation, active:
CCN(CC)CCCC(C)n1c2nc(=O)[nH]c(=O)c-2nc2cc(Cl)ccc21 (stereo not given) 80.2%
CC(C)(C)C1CCc2c(sc3nc(SCC(N)=O)nc(N)c23)C1 (stereo not given) 58.8%
O=C(c1cccnc1)N(c1cc2sc(=O)oc2c2ccccc12)S(=O)(=O)c1ccccc1 61.6%
COc1ccc(-c2nnc(SC(=O)N3c4ccccc4Sc4ccccc43)o2)cc1 72.5%
COc1ccc(C(=O)O/N=C(\N)Cc2ccc(Cl)cc2Cl)cc1OC 94.6%
CC(=O)N1CCN(c2ccc(NCc3ccc(C(C)C)cc3)cc2)CC1 62.8%
COc1ccc(O)c(C(=O)c2cnc3onc(C(C)C)c3c2)c1 54.9%
COc1cc(C(=S)N2CCOCC2)cc(OC)c1OC(=O)c1ccc([N+](=O)[O-])cc1[N+](=O)[O-] 136%
Oc1ccc(-c2onc3ccc(Cl)cc23)cc1 50.4%
Cc1ccc(OCc2nnc(SC3CCc4ccccc4C3=O)n2C)cc1 (stereo not given) 51.4%
O=C(N/N=C/c1ccc([N+](=O)[O-])cc1)c1c[nH]c2ccccc12 64.1%
CCN(CC)S(=O)(=O)c1ccc(-c2cn3ccc(C)cc3n2)cc1 56%

potentiation, inactive:
CC(C)(C)N(Cc1ccccc1)C(=O)COC(=O)CCc1c[nH]c2ccccc12 10.1%
CC(C)NC(=O)C1(C)CCCCCN1C(=O)c1ccc(-c2ccccc2)cc1 (stereo not given) -9.96%
O=C(NC(C(=O)NCCN1CCOCC1)C12CC3CC(CC(C3)C1)C2)C1CCCCC1 (stereo not given) -3.19%
COc1ccc(-c2onc3ccc(C(C)=O)cc23)cc1 28%
Cc1ccc(Cc2c(-c3ccco3)nc3ccc(Cl)cn23)cc1 -4.9%
COCCn1c(=O)[nH]c(=O)c2cc(C(=O)c3cc(OC)ccc3O)cnc21 -0.0764%
CCNC(=O)C1(C)CCN(C(=O)c2ccccc2)C1 (stereo not given) -7.31%
CC(C)CCNC(=O)C1CCC(CNc2c(N3CCC(C)CC3)c(=O)c2=O)CC1 (stereo not given) -6.3%
CCC(C)CCN1CCN=C1N(C)C (stereo not given) -8.79%
O=C(Nc1ccnn1C1CCN(C/C=C/c2ccc(F)cc2)CC1)C1CCCC1 -11%
CCCc1cc(=O)[nH]c2nnc(SCC(=O)Nc3nnc(SCC)s3)n12 -13.8%
CC(NC(=O)CC1SC(N)=NC1=O)c1ccccc1 (stereo not given) -0.5%
Cn1c(=NC(=O)c2ccc3c(c2)OCCO3)sc2cc(S(C)(=O)=O)ccc21 -10.1%
NC(Cc1ccc(F)cc1)c1csc(Nc2nncc3ccccc23)n1 (stereo not given) 0.276%
CC(C)(C)N1C(=O)c2c(C(=O)OCc3ccccc3)[nH]c(-c3ccccc3)c2C1=O -2.35%
COc1ccc(C(=O)NCCNc2ccc([N+](=O)[O-])cn2)cc1 -11.5%
COc1ccc(O)c(C(=O)c2cnc3c(c2)c(-c2ccc(F)cc2)c(C#N)c(=O)n3C)c1 11.8%
CC1=C(C(=O)N(C(C)C)C(C)C)CC(CC(=O)NCCCCc2ccccc2)C(=O)N1CCC1=CCCCC1 (stereo not given) -4.46%
CN(C)S(=O)(=O)c1ccc(N2CCCC2)c(C(=O)NCc2ccccc2)c1 -8.01%
CS(=O)(=O)c1sc(C(=O)NC(=S)Nc2ccc(OC(F)(F)F)cc2)c2c1C=CCC2 -5.92%
CC(Oc1cccc(Cl)c1)C(=O)NC1CC(C)(C)NC(C)(C)C1 (stereo not given) -22.7%
CCOC(=O)c1ccc(N2C(=O)CC(N(C)Cc3ccccc3)C2=O)cc1 (stereo not given) -5.22%
Cc1cccnc1NC(=O)CSc1nnc(COc2ccc(C(C)C)cc2)n1C -13.7%
CNC(=O)/C(C#N)=C/c1c(F)cccc1Cl 21.1%
CCOC(=O)C1(Cc2cccc(OC)c2)CCN(Cc2csc(C(C)=O)c2)CC1 -21.6%
CCCN(CC1CC1)C(=O)COC(=O)c1ccc(C)cc1O -24.9%
O=C(Nc1ccccc1F)c1ccccc1-c1ccc(C(F)(F)F)cc1 -15.1%
CC(=O)Nc1ccc(S(=O)(=O)Oc2ccc(/C=N/N=C3/NC(=O)C(CC(=O)O)S3)cc2)cc1 (stereo not given) 1.2%
NC1=NC(c2ccc([N+](=O)[O-])cc2)N(c2ccc(F)cc2)C(N)=N1 (stereo not given) 0.113%
COc1ccc(S(=O)(=O)NC2(C(F)(F)F)N=C3SCCN3C2=O)cc1 (stereo not given) -9.42%
CC(C)Nc1nnc(SC(C)C(=O)N(C)C2CCCCC2)s1 (stereo not given) -2.23%
O=C(OCC(=O)N(CCc1ccccc1)Cc1ccccc1)c1ccccc1[N+](=O)[O-] -22.2%
CC(C)Cc1ccc(S(=O)(=O)N2CCN(C(=O)c3ccco3)CC2)cc1 -6.64%
O=C(Oc1ccc(Br)cc1C(=S)N1CCOCC1)c1cccc([N+](=O)[O-])c1 -0.594%
CNc1cnc(-c2cc(OC)c(OC)c(OC)c2)cn1 0.325%
CC1C=CCC2C(=O)N(c3cccc(C(=O)N4CCCCCC4)c3)C(=O)C12 (stereo not given) -12.1%
CC(C)c1ccc(Nc2ncccc2C#N)cc1 -6.55%
Cc1ccc(-c2cn3cc(C)ccc3n2)cc1 6.89%
CC(C)c1ccc(NC(=O)COC(=O)c2ccc(CN3CCCC3=O)cc2)cc1 0.762%
O=C(O)CCCC(=O)Nc1ccccc1-n1ccnc1 -9.58%
CC(=O)NC(C)(C)C1CC=C(C)/C(=N\O)C1 (stereo not given) -2.42%
COc1ccc(C(C)(O)c2nc(-c3ccc(C)c(C)c3)cs2)cc1 (stereo not given) -10.5%
Cc1ccc(N(CC(=O)NCC2CCCO2)C(=O)CNS(=O)(=O)c2ccc(Cl)cc2)cc1 (stereo not given) 0.715%
CC(C)(C)S(=O)N1Cc2cc(C(=O)NCCCN3CCOCC3)nc(-c3cccc(-c4cc5ccccc5o4)c3)c2[C@H]1CCO (stereo not given in full) -2.56%
COc1cccc2c1C(=O)c1c(O)c3c(c(O)c1C2=O)CC(O)(C(C)=NNC(=O)c1ccc(Cl)c(Cl)c1)CC3OC1CC(N)C(O)C(C)O1 (stereo not given) -9.55%
COC(=O)CNC(=O)c1ccccc1[N+](=O)[O-] -2.49%
Cc1cc([N+](=O)[O-])nn1CC(=O)Nc1ccc(Cc2ccncc2)cc1 -10.7%
COc1ccccc1C(=O)Nc1ccc(OCc2nnc3c4ccccc4c(C)nn23)cc1 9.9%
C=CCn1c2c(c3ccccc31)CCC2 -5.75%
COc1cccc(N(CC(=O)NCc2ccccc2)C(=O)CCC(=O)Nc2nccs2)c1 -2.58%
COc1ccc(CN(C(=O)CSc2nnc(-c3ccc(OC)c(OC)c3)o2)c2ccc(F)cc2)cc1 -14.5%
CCOc1ccc(CCNC(=O)CCc2nnc3ccc(N4CCCC4)nn23)cc1OCC 2.77%
CCOc1ccc(N2C(=O)CC(N(CCc3ccc(OC)c(OC)c3)C(=S)Nc3ccccc3)C2=O)cc1 (stereo not given) -3.21%
COc1ccc(S(=O)(=O)N2CCN(CC(=O)N3CCOCC3)CC2)cc1OC -5.65%
COc1cc2c(cc1OC)CN(C(C)C(=O)Nc1cccc(S(=O)(=O)N3CCOCC3)c1)CC2 (stereo not given) -31.3%
COc1ccc(N(CC(=O)NC2CCCCC2)C(=O)CNC(=O)c2ccco2)c(OC)c1 -8.59%
C[C@H]1CN([C@@H](C)CO)C(=O)c2cc(-c3cccc(F)c3)cnc2O[C@@H]1CN(C)S(C)(=O)=O 7.41%
COc1ccc(-c2csc(C(O)c3cccc(Cl)c3)n2)cn1 (stereo not given) -10.4%
N#Cc1cccc(CSc2nnc(CCCO)n2-c2ccccc2)c1 -7.69%
COc1cc([N+](=O)[O-])cc([N+](=O)[O-])c1NC(=O)N1CCOCC1 -13.5%
COc1ccc(CCNC(=O)CCn2c(=O)c3ccccc3n(CC(=O)NCC3CCCO3)c2=O)cc1OC (stereo not given) -2.84%
COc1ccc(CN2C(CC(=O)Nc3cccnc3)c3ccc(C(F)(F)F)cc3S2(=O)=O)cc1 (stereo not given) -5.81%
COC(=O)c1cc(Oc2ccc(S(=O)(=O)N3CCOCC3)cc2[N+](=O)[O-])cc(C(=O)OC)c1 -0.101%
Cc1ccc(S(=O)(=O)N(CCCN(C)C)Cc2ccc3c(c2)OCO3)cc1 -10.1%
O=C(COc1ccc(/C=N/NC(=O)c2ccc(O)cc2)cc1)Nc1ccc([N+](=O)[O-])cc1 -4.2%
Nc1nc(CSc2nnnn2-c2ccccc2)nc(Nc2ccccc2)n1 4.76%
CCOc1ccc(CCNC(=O)COC(=O)c2ccc(C)c(S(=O)(=O)N3CCOCC3)c2)cc1OCC 1.76%
O=C(CCNS(=O)(=O)c1ccccc1C(F)(F)F)Nc1ccncc1 0.0096%
O=C(c1cccnc1)N(Cc1ccccc1)C(=O)c1cccnc1 -3.67%
Nc1nc(SCC(=O)NCCN2CCOCC2)nc2sc3c(c12)CCC3 -8.51%
O=C(C/C(=N\NC(=O)c1ccccc1Br)C(F)(F)F)c1cccs1 -15%
CCC(C)NC(=O)C1CCCN(C(=O)NC2CCCCC2)C1 (stereo not given) 2.71%
C=C(C)CSc1nc(N)c2c3c(sc2n1)CCC3 -7.64%
COC(=O)c1cc(S(=O)(=O)N2CCC(C(N)=O)CC2)oc1C -5.83%
O=C(CCSc1ccccc1)NCCSc1ccccn1 -0.984%
COc1ccc(/C=C(\NC(=O)c2ccc(OCC(C)C)cc2)C(=O)OCc2ccco2)cc1 -7.94%
Cc1nn(C)c(C)c1S(=O)(=O)N1CCc2ccccc21 3.69%
COc1cccc(CNc2ncc(-c3ccccc3)n2C)c1 -30.3%
